Test results reported in PubChem BioAssay (NCATS).
Results filed as inconclusive are left out. Active and inactive are the calls of the source. Calls come from the whole dose curve; as a rule, active = well fitted curve in the direction sought with a large enough effect; inconclusive = small, poorly fitted or top-dose-only effect, or another doubt; inactive = no such curve, though single readings can be large; an effect the other way counts as inactive or inconclusive.

Key:
[1] = NCATS anti-infectives library activity on HEK293 viability as a counter-qHTS vs the C. elegans viability qHTS (AID 1745854); conditions: HEK293 viability counter-screen; series mostly up to 41.8 µM
Method in brief: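 Cytotoxicity counter-screen to a worm viability qHTS: CellTiter-Glo luminescence read 10 min after reagent addition. Compounds (final up to 41.7 uM, a 1:5 dilution series) incubated 24 hr at 37C with 1,500 HEK293 cells per well; digitonin control.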

[2] = Viability counterscreen for antagonist of constitutive androstane receptor (CAR) against the NCATS DSHEA and TCM libraries (AID 1794837); conditions: CAR reporter cell line viability counterscreen, qHTS; series mostly up to 40 µM;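 note: compound exposure lasted 24 h before viability reading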
Method in brief: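 Counterscreen performed in a 1536-well qHTS format using HepG2-CYP2B6-hCAR cells; samples titrated in the presence of 48 uM CITCO, with viability measured fluorometrically (405/540 nm) after 24 h.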

[3] = Viability counterscreen for agonist of constitutive androstane receptor (CAR) against the NCATS DSHEA and TCM libraries (AID 1794838); conditions: HepG2 cell viability counterscreen, CAR agonist assay, co-treated with 0.75 µM CAR antagonist; series mostly up to 40 µM;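 note: HepG2 cells with CYP2B6 reporter and hCAR plus 0.75 µM PK11195 antagonist; cells exposed to compound for 24 h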
Method in brief: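 Multiplexed counterscreen: after 24 h compound exposure with 0.75 uM PK11195, HepG2-CYP2B6-hCAR viability was quantified fluorimetrically (CellTiter-Fluor, 405/540 nm) prior to the ONE-Glo luciferase read.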

Structure (SMILES)	outcome [1]	outcome [2]	outcome [3]
Nc1ccc(N=Nc2ccccc2)c(N)n1	inactive	–	–
CC(=O)N[C@@H]([C@@H](O)[C@H](O)[C@H](O)CO)[C@@H](O)CC(=O)C(=O)O	inactive	–	–
C=C1CC[C@H](O)CC1=C/C=C1\CCC[C@]2(C)[C@@H]([C@H](C)/C=C/[C@H](C)C(C)C)CC[C@@H]12	–	inactive	inactive
CCN(CC)C(=S)S	inactive	–	–
CCCCCCCCCCCC(=O)OCC(O)CO (configuration not stated)	–	inactive	inactive
CC/C=C\C/C=C\C/C=C\C/C=C\C/C=C\CCCC(=O)O	–	inactive	inactive
C=C1CC[C@H](O)C/C1=C\C=C1/CCC[C@]2(C)[C@@H]([C@H](C)CCCC(C)C)CC[C@@H]12	–	inactive	inactive
CC/C=C\C/C=C\C/C=C\CCCCCCCC(=O)O	–	inactive	inactive
COC1=C(OC)C(=O)C(C/C=C(\C)CC/C=C(\C)CC/C=C(\C)CC/C=C(\C)CC/C=C(\C)CC/C=C(\C)CC/C=C(\C)CC/C=C(\C)CC/C=C(\C)CCC=C(C)C)=C(C)C1=O	–	inactive	inactive
CC[C@H](CC[C@@H](C)[C@H]1CC[C@H]2[C@@H]3CC=C4C[C@@H](O)CC[C@]4(C)[C@H]3CC[C@]12C)C(C)C	–	inactive	inactive
CC(C)=CCC/C(C)=C/C=C/C(C)=C/C=C/C(C)=C/C=C/C=C(C)/C=C/C=C(C)/C=C/C=C(\C)CCC=C(C)C	inactive	inactive	inactive
CC/C=C\C/C=C\C/C=C\C/C=C\C/C=C\C/C=C\CCC(=O)O	–	inactive	inactive
Nc1nccs1	inactive	–	–
Nc1ncnc2c1ncn2[C@H]1CC[C@@H](CO)O1	inactive	–	–
CC(C)c1nc(N(C)S(C)(=O)=O)nc(-c2ccc(F)cc2)c1/C=C/C(O)CC(O)CC(=O)O (configuration not stated)	inactive	–	–
Cc1ncc(C[n+]2csc(CCO)c2C)c(N)n1	–	inactive	inactive
